# Laboratory results taken from PubChem BioAssay AID504766 (The Scripps Research Institute Molecular Screening Center, 2011).
# The whole screen tested about 340,000 compounds, of which about 3,400 (1%) were called active. The sample as a whole holds a higher share of actives than the screen did. A number with no mark means an inactive call.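 Rule for the calls: active = inhibition above the mean over all tested compounds plus 3 SD (cut at about 4.2% in these data); inactive = the rest.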
# Target: Nuclear receptor subfamily 0 group B member 1 (Homo sapiens) (UniProt P51843)
# Experiment: DAX1 (NR0B1) inhibitors, primary screen, cell-based, HEK293, Gal4-DAX1, luciferase luminescence (AID 504766);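 note: 0% = DAX1-transfected cells with DMSO and 100% = empty-vector control cells with DMSO; inhibition shows as a rise in luminescence from relieved DAX1 repression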
# Conditions: HEK293 Gal4-DAX1 luciferase reporter, at 6.75 µM, hits give high values
# Nuclear receptor subfamily 0 group B member 1 (Homo sapiens), sequence (P51843 207-470 limits assumed): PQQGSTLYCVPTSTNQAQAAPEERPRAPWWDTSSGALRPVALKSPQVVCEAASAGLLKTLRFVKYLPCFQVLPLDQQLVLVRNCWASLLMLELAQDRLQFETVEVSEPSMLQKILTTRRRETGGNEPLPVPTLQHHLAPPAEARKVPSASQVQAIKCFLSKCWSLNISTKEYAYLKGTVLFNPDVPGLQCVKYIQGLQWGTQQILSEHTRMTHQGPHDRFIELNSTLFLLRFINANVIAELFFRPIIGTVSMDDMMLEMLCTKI
row,SMILES,inhibition
1,C[C@H]1CN([C@@H](C)CO)C(=O)CCCn2nncc2CO[C@@H]1CN(C)Cc1ccc(Oc2ccccc2)cc1,-1.44%
2,Cc1ccc(NC(=O)Cn2sc3ccccc3c2=O)cc1,2.09%
3,CC(=O)c1ccc(Oc2cc(C)nc(-n3nc(C)cc3C)n2)cc1,0.1%
4,O=C(CSc1nnc2ccc(-c3ccncc3)nn12)N1CCCCC1,4.62% (active)
5,COc1ccc([C@H]2N[C@]3(CCCN(Cc4ccco4)C3=O)[C@H]3C(=O)N(C)C(=O)[C@@H]23)cc1,0.93%
6,CC(=O)Nc1ccc2c3c(ccc([N+](=O)[O-])c13)CC2,-0.19%
7,Cc1csc(=O)n1CCC(=O)OCC(=O)Nc1ccc(N2CCOCC2)cc1,0.99%
8,COc1cccc(-c2nn(C)c3sc(C(=O)N4CCN(c5ccccc5)CC4)cc23)c1,-1.01%
9,CC(C)Sc1ncnc2c1cnn2-c1ccccc1,6.85% (active)
10,O=C(NCC(=O)N(c1ccccc1)C(C(=O)NCC1CCCO1)c1ccccc1)c1cccs1 (stereo unspecified),-0.74%
11,CC(=O)NC(Cc1c[nH]c2ccccc12)C(=O)NCCc1ccccc1 (stereo unspecified),3.45%
12,C[C@H]1CN([C@@H](C)CO)C(=O)CCCn2cc(nn2)CO[C@@H]1CN(C)S(=O)(=O)c1ccc(-n2cccn2)cc1,2.41%
13,COc1ccc(C(=O)NC2=NCCS2)c(OC)c1,0.9%
14,Fc1cccc(Cc2noc(CN3CCN(c4cnccn4)CC3)n2)c1,-1.08%
15,NC(=O)C1(Nc2ccccc2Cl)CCCC1,4.62% (active)
16,OCC1OC(n2cnc3c(N4CCCC4)ncnc32)C(O)C1O (stereo unspecified),-0.3%
17,Cc1nc(-c2ccc(Cl)cc2)sc1C(=O)CBr,-0.83%
18,CCOC(=O)C1C(c2ccc(OC)c(OC)c2)c2c([nH][nH]c2=O)CC1(C)O (stereo unspecified),0.5%
19,Cn1c(=O)n(C)c2cc(C(=O)Nc3ccc(Br)cc3)ccc21,4.79% (active)
20,O=C(O)c1ccc(S(=O)(=O)N2CCOCC2)o1,6.4% (active)
21,N#CC1=C(N)Oc2cc(N)ccc2C1c1ccccc1 (stereo unspecified),0.38%
22,FC(F)(F)c1ccnc(Oc2ccc(C3=NCCS3)cc2)c1,6.14% (active)
23,COc1ccc2c(CC(=O)OCC(=O)Nc3ccccc3[N+](=O)[O-])coc2c1,0.79%

row,SMILES,inhibition
1,CC(C)NC(=S)NN=C1CCCCCCCCCCC1,-0.27%
2,CCc1c(N=O)c(-c2ccccc2)n(O)[n+]1[O-],0.23%
3,Cc1ccc([C@H]2N[C@]3(CCCN(Cc4ccccc4)C3=O)[C@H]3C(=O)N(Cc4ccccc4)C(=O)[C@@H]23)cc1,0.82%
4,Cc1cc2c(c(=O)n1C)C(C(C)C)C(C#N)=C(N)O2 (stereo unspecified),-0.55%
5,CC1CCCCC1NC(=O)Cn1c(=O)cnc2ccccc21 (stereo unspecified),-1.16%
6,Cc1ccc(NC(=O)CN2CCC(C(N)=O)CC2)cc1[N+](=O)[O-],0.4%
7,CC1=C(C(=O)N2CCOCC2)CC(CC(=O)NCC2CCCCC2)C(=O)N1Cc1ccc(F)cc1 (stereo unspecified),0.65%
8,CCN(CC)C(=O)Oc1ccc(Br)cc1C(=O)Nc1ccc(F)c(Cl)c1,4.68% (active)
9,COc1ccc(C(=O)NNC(=O)c2cnccn2)cc1[N+](=O)[O-],1.76%
10,CCOC(=O)c1cnn2c(SC)ncnc12,0.53%
11,NC(=O)CSc1nnc(-c2cccc(S(=O)(=O)N3CCOCC3)c2)o1,0.86%
12,Oc1ccccc1-c1cc(-c2ccc(Cl)cc2)n[nH]1,3.28%
13,COc1ccc(-c2nnc(-c3ccc4ccccc4c3)o2)cc1,0.71%
14,C(=N\Nc1ccc2ccccc2n1)/c1ccc2c(c1)OCO2,-2.05%
15,O=S1(=O)CCN(Cc2ccccc2)CC1,-0.64%
16,COCOCCn1cc(CN2CCS(=O)(=O)N(Cc3ccc(-c4cccc(N(C)C)c4)cc3)C(CC(C)C)C2=O)nn1 (stereo unspecified),2.25%
17,O=C(NCC(F)(F)F)c1ccc(S(=O)(=O)NCCc2ccc3c(c2)OCCO3)cc1,1.37%
18,O=C(COC(=O)c1ccc(S(=O)(=O)Nc2ccccc2)cc1)NCC1CCCO1 (stereo unspecified),-0.38%
19,CCN(CC)C(=O)C1=C(C)N(Cc2ccc(OC)cc2)C(=O)C(CC(=O)NCCCCc2ccccc2)C1 (stereo unspecified),-0.34%
20,CC1(C)CC(=O)NC=C(c2ccccc2)C1,-0.26%
21,COCCNc1ccc(-c2n[nH]c(=O)c3ccccc23)cc1[N+](=O)[O-],-1.07%
22,O=C(/C=C/c1ccc2c(c1)OCCO2)c1ccc(O)cc1,16.4% (active)
23,C[C@H]1CN([C@@H](C)CO)S(=O)(=O)c2ccc(Br)cc2O[C@H]1CN(C)C(=O)c1cnccn1,-0.34%

row,SMILES,inhibition
1,O=[N+]([O-])c1ccc(C(S(=O)(=O)Cc2ccccc2)S(=O)(=O)Cc2ccccc2)cc1,1.99%
2,COc1ccc(/C=C2\SC(=S)N(CCC(=O)N3CCOCC3)C2=O)cc1OC,-0.88%
3,COc1ccc(-c2csc(Nc3cccc(C)n3)n2)cc1OC,3.01%
4,Cc1ccccc1Nc1nc(N)nc(CSc2ccccc2)n1,3.71%
5,Cc1[nH]n(-c2ccccc2)c(=O)c1CCOC(=O)c1ccc(C(F)(F)F)cc1,5.49% (active)
6,S=C1NC(c2ccccc2)=NCN1c1ccc(Br)cc1,-1.46%
7,COC(=O)[C@H]1C[C@H](OC(=O)NCc2ccccc2)[C@@]2(O)CN(S(=O)(=O)c3ccc(C)cc3)CC2[C@H]1C(=O)OC (stereo partly specified),0.61%
8,c1c2c(cc3sc(N4CCCCC4)nc13)OCCO2,-5.28%
9,Cc1cc(NC(=O)c2cc3ccccc3o2)no1,0.08%
10,CCCCOC(=O)c1[nH]c(C)c(C(=O)OC)c1C,2.23%
11,Nc1cc(C(=O)N2CCN(c3ccccc3Cl)CC2)ccc1N1CC2CC(C1)c1cccc(=O)n1C2 (stereo unspecified),2.59%
12,C[C@H]1CN([C@@H](C)CO)C(=O)c2cc(Br)cnc2O[C@H]1CN(C)S(=O)(=O)c1cccs1,0.93%
13,CCn1nnnc1SCC(=O)c1ccc(C)cc1C,-0.2%
14,COC(=O)C1NN=C(C(=O)c2ccc(Br)cc2)C1c1cccc(Br)c1 (stereo unspecified),5.4% (active)
15,CC(=O)OCCC(C)C,5.92% (active)
16,CCc1ccccc1NC(=O)CN(c1ccc(OC)cc1OC)S(=O)(=O)c1ccccc1[N+](=O)[O-],5.44% (active)
17,Cc1cc(C)nc(NC(=O)c2cccc([N+](=O)[O-])c2)c1,0.73%
18,O=S(=O)(c1cccc(C(F)(F)F)c1)N1c2ccccc2-n2cccc2C1c1cccnc1 (stereo unspecified),0.07%
19,O=C(/C=C/c1cnc2ccccc2n1)NC1CCCCCC1,4.47% (active)
20,CCNc1nc(-c2cc3ccccc3o2)cs1,4.56% (active)
21,CCCNC(=O)C1CC(=O)N(c2ccc(OCc3ccccc3)cc2)C1 (stereo unspecified),2.8%
22,Cc1cccc(C(=O)OCC(=O)Nc2sccc2C(N)=O)c1C,0.47%
23,COc1ccc(N2CCN(C(=O)CCc3nc(-c4ccc(C)cc4)no3)CC2)cc1,-0.22%

row,SMILES,inhibition
1,CCOc1ccc(S(=O)(=O)NCCC(=O)NNC(=O)c2ccc(F)cc2)cc1,1.04%
2,CCn1c(SCC(=O)NC2CCCC2)nnc1-c1ccoc1C,4.45% (active)
3,O=C(Nc1ccc2nccnc2c1)c1ccco1,5.48% (active)
4,O=C(CCCN1C(=O)C(c2ccccc2)Oc2cccnc21)Nc1ccccc1Br (stereo unspecified),0.05%
5,CCN(CC(=O)Nc1ccc(NC(C)=O)cc1)C(=O)C1CC(=O)N(c2ccc3c(c2)OCCO3)C1 (stereo unspecified),0.46%
6,C[C@@H]1CCCCO[C@H](CN(C)Cc2ccccc2)[C@@H](C)CN([C@H](C)CO)C(=O)c2cc(NS(=O)(=O)c3ccc(Cl)cc3)ccc2O1,-0.88%
7,NC1=CC(=O)C(=O)c2cccnc21,-3.86%
8,C=CCOc1ccccc1/C=N/NC(=O)Cc1ccccc1,0.28%
9,O=C(NC1CCCC1)c1cc(-c2ccccc2)on1,5.49% (active)
10,CC1CN(C(=S)Nc2ccccc2F)CC(C)O1 (stereo unspecified),-0.08%
11,CC(=O)N1CCN(CCN=CC2=C(O)CC(C)(C)CC2=O)CC1,0.1%
12,O=C(N=C1SC2CS(=O)(=O)CC2N1Cc1ccccc1)c1ccccc1 (stereo unspecified),4.11%
13,Nc1ccc(S(=O)(=O)NC(=O)c2ccccc2)cc1,1.24%
14,CC(C)(C)NC(=O)NCc1ccco1,4.44% (active)
15,Cn1nc(N)c2ncc(C(Cl)(Cl)Cl)nc21,0.87%
16,O=C(NCc1nnnn1-c1ccc(Cl)cc1)c1ccc([N+](=O)[O-])o1,0%
17,COc1ccc(NC(=O)C(Br)C(C)C)cc1 (stereo unspecified),1.41%
18,O=C(c1ccc(F)cc1)n1cc(C(=S)N2CCOCC2)c2ccccc21,1.01%
19,Cc1ccnc(SC2CC(=O)N(c3ccccc3)C2=O)n1 (stereo unspecified),2.33%
20,c1cnn(-c2cc(N3CCOCC3)ncn2)c1,0.28%
21,COc1ccc(NC(=O)N(C)C[C@@H]2OCc3cn(nn3)CCCC(=O)N([C@H](C)CO)C[C@H]2C)c(OC)c1,-0.22%
22,COc1cccc(OCC(=O)NCCS(=O)(=O)N2CCN(c3ccccc3)CC2)c1,0.69%
